The text below walks through data of PubChem BioAssay.

For test [1], the system named is Wnt5a (protein binding on small-molecule microarray). In words: small molecules binding Wnt5a protein – biophysical, small-molecule microarray, 635/667 nm fluorescence, primary screen (AID 1142).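 Further: fluorescence read at 667 nm with signal to noise per printed feature.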 The following applies: 635 nm fluorescence, higher = more signal.
Test [2] is described as follows: ATP-based viability of Huh7 replicon cells – cell-based, CellTiter-Glo luminescence, basal, 48 h, cytotoxicity control for HCV replication inhibitor project, primary screen (AID 1143).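 Further: Huh7 hepatoma cells carrying a hepatitis C replication reporter with no stimulus; test concentration not given here.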 Conditions: higher = more signal, called active from +8 up or from −8 down.
A short description of test [3]: Pseudomonas biofilm growth suppression – PAO1 strain, BacTiter-Glo luminescence, LB-PBS, primary screen (AID 1144). Conditions: P. aeruginosa PAO1 biofilm, 12 h, higher = more signal.
Test [4] can be described thus: basal CRE-LacZ reporter activity in PC12 – cell-based, unstimulated, primary screen (AID 1145). The following applies: no forskolin, luminescence, 4.5 h, higher = more signal, called active from +8 up or from −8 down.
The nature of test [5]: forskolin-driven CRE-LacZ activity in PC12 – cell-based, CRE-LacZ reporter, forskolin-stimulated, primary screen (AID 1146).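 Further: PC12 cells with 6xCRE LacZ reporter stimulated by forskolin 10 µM; beta-galactosidase reporter signal reflecting CREB driven transcription.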 The following applies: luminescence, 4.5 h, higher = more signal, called active from +8 up or from −8 down.
Test [6] has as its target Streptavidin (Streptomyces avidinii) (UniProt P22629). The test can be described thus: compounds binding control protein streptavidin – biophysical, small-molecule microarray, 635/667 nm fluorescence, artefact control for SMM compound annotation, primary screen (AID 1147).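 Further: signal reflects streptavidin binding to arrayed compounds as a control protein.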 The following applies: higher = more signal.
Test [7] is described as follows: probe aInhba binding on compound microarray – biochemical, small-molecule microarray, 635/667 nm fluorescence, primary screen (AID 1148).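 Further: score merges 667nm spot fluorescence with signal-to-noise for antibody binding to printed compounds.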 The following applies: higher = more signal.
The target in test [8] is Torsin-1A (Homo sapiens) (UniProt O14656). The test can be described thus: TOR1A wild-type binding on microarray – cell lysate, small-molecule microarray, lysate, 635/667 nm, primary screen (AID 1149). The following applies: COS7 hTOR1A-WT lysate, 635 nm fluorescence, higher = more signal.
Torsin-1A (Homo sapiens), sequence (O14656 whole entry, looked up): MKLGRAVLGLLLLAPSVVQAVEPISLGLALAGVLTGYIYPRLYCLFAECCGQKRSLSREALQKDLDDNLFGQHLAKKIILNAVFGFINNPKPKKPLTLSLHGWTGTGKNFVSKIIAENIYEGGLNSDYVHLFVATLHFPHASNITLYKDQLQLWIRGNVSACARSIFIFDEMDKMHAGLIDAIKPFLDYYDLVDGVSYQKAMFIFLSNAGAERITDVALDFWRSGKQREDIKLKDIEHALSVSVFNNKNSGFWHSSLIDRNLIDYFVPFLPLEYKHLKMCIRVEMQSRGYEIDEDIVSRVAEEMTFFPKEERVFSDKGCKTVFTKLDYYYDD
Test [9] has the same target. In words: torsin A mutant lysate binding on microarrays – cell lysate, small-molecule microarray, COS7 lysate, 635/667 nm fluorescence, primary screen (AID 1150).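 Further: score pools 667 nm emission and signal to noise measuring lysate protein binding.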 Conditions: COS7 hTOR1A mutant lysate, 635 nm fluorescence, higher = more signal.
The subject of test [10] is Sonic hedgehog protein (Shh). The test can be described thus: Sonic hedgehog microarray binding compounds – biochemical, small-molecule microarray, 635/667 nm fluorescence, primary screen (AID 1151).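 Further: Shh protein binding to compounds spotted on small-molecule microarray slides; score combines spot fluorescence intensity with signal-to-noise across triplicate slides.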 Conditions: 635 nm fluorescence, higher = more signal.
The nature of test [11]: optical density shifts of acrAB sulA E. coli – strain DRC41, OD650, 48 h, E. coli filamentation inducer project, primary screen (AID 1152).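 Further: E. coli MC1000 strain DRC41 lacking acrAB efflux pump and sulA.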 Conditions: higher = more signal, called active from +8 up or from −8 down.
Test [12] in a line: probe aLefty1 binding on compound microarray – biochemical, small-molecule microarray, 635/667 nm fluorescence, primary screen (AID 1153).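 Further: score merges spot fluorescence with signal-to-noise ratio from the scanned slide images.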 Conditions: higher = more signal.
Test [13] in a line: plasmodial surface anion channel blockers, osmotic lysis – cell-based, P. falciparum Indochina, OD700, 1 h, primary screen (AID 1154). The following applies: P. falciparum Indochina infected RBC osmotic lysis, higher = more signal, called active from +8 up or from −8 down.
The nature of test [14]: plasmodial surface anion channel blockers, osmotic lysis – cell-based, P. falciparum Indochina, OD700, 2 h, primary screen (AID 1155).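 Further: lysis reports solute entry through the parasite surface anion channel PSAC.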 Conditions: P. falciparum Indochina infected erythrocytes, higher = more signal, called active from +8 up or from −8 down.
A short description of test [15]: changes in parasitized red cell lysis, either direction – P. falciparum Indochina, OD700, 3 h, PSAC antagonist project, primary screen (AID 1156). Conditions: P. falciparum-infected erythrocytes, osmotic lysis, higher = more signal, called active from +8 up or from −8 down.
The nature of test [16]: plasmodial surface anion channel blockers, osmotic lysis – cell-based, P. falciparum Indochina, OD700, 18 h, primary screen (AID 1157). The following applies: P. falciparum Indochina infected erythrocytes, osmotic lysis OD700, 18 h; higher = more signal, called active from +8 up or from −8 down.
The nature of test [17]: S6 kinase pathway phospho-S6 level changes – cell-based, A549, cytoblot, luminescence, serum-stimulated, primary screen (AID 1158).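 Further: serum-stimulated A549 lung adenocarcinoma cells; signal is phosphorylated S6 detected by cytoblot immunostaining with HRP secondary.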 Conditions: 5 h, higher = more signal.
For test [18], the target named is NADPH oxidase 2 (Homo sapiens) (UniProt P04839). The test can be described thus: compounds shifting NOX2 Amplex Red fluorescence – cell-based, HEK293-NOX2, PMA-stimulated, NOX inhibitor project, primary screen (AID 1159). Further: test concentration not given here. The following applies: 45 min, higher = more signal, called active from +8 up or from −8 down.
NADPH oxidase 2 (Homo sapiens), sequence (P04839 whole entry, looked up): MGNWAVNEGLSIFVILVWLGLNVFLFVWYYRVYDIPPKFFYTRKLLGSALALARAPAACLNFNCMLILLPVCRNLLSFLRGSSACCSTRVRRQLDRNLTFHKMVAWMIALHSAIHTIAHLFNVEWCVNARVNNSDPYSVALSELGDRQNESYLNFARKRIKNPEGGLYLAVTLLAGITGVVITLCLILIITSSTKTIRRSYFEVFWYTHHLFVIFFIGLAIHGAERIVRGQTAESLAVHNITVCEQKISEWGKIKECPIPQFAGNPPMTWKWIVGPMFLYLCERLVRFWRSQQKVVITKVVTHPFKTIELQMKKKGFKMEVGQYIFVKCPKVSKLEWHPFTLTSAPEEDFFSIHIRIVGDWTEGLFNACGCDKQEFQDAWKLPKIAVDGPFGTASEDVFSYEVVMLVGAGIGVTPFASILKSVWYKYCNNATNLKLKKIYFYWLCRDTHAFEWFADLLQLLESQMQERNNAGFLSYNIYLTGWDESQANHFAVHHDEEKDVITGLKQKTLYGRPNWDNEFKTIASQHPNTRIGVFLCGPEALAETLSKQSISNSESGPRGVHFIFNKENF
The target of test [19] is NADPH oxidase 4 (Homo sapiens) (UniProt Q9NPH5). In words: compounds shifting NOX4 Amplex Red fluorescence – cell-based, HEK293-NOX4, tetracycline-induced, NOX inhibitor project, primary screen (AID 1160). The following applies: HEK293-NOX4, Amplex Red H2O2 fluorescence, 45 min; higher = more signal, called active from +8 up or from −8 down.
NADPH oxidase 4 (Homo sapiens), sequence (Q9NPH5 whole entry, looked up): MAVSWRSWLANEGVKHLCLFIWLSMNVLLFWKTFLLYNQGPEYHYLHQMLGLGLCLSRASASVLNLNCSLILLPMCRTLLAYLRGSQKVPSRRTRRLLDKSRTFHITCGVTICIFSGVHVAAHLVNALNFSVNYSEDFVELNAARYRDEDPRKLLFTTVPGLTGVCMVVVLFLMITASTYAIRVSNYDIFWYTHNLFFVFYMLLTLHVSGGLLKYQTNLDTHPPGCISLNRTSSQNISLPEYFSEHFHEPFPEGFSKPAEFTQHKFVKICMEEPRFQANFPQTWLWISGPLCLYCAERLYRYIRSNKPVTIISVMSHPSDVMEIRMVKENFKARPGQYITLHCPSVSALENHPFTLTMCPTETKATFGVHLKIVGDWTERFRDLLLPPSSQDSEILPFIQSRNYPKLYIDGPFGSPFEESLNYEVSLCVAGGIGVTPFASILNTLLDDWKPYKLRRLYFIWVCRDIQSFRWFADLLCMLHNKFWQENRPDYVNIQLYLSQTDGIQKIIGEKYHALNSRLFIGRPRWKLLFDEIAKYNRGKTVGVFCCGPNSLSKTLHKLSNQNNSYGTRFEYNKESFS
For test [20], the target named is NADPH oxidase 5 (Homo sapiens) (UniProt Q96PH1). The test can be described thus: compounds shifting NOX5 Amplex Red fluorescence – cell-based, HEK293-NOX5, NOX inhibitor project, primary screen (AID 1161). The following applies: HEK293-NOX5, ionomycin, 45 min, higher = more signal.
NADPH oxidase 5 (Homo sapiens), sequence (Q96PH1 whole entry, looked up): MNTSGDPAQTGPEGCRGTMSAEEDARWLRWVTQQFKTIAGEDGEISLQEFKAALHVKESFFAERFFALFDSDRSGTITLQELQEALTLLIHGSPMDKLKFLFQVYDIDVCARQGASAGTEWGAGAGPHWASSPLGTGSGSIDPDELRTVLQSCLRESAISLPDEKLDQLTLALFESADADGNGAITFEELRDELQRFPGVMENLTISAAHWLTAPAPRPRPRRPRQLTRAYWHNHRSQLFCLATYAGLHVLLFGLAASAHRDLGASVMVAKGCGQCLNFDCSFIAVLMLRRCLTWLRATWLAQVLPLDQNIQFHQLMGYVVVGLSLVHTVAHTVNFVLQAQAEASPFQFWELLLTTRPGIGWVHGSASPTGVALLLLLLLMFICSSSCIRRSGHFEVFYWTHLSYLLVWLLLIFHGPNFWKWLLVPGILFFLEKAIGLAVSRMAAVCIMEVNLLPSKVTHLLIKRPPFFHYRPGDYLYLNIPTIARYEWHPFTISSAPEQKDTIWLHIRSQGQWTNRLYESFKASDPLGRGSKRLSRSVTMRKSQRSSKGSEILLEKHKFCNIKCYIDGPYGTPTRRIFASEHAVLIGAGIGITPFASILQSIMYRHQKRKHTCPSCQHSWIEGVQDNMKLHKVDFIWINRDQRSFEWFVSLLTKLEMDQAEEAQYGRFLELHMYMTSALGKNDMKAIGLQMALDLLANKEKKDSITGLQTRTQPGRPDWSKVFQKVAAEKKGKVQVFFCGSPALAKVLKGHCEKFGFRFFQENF

The structures appear in SMILES notation. Calls of active or inactive are those of the source. Unless noted, how the calls were made is not given here.

Streptavidin (Streptomyces avidinii), sequence (P22629 whole entry, looked up): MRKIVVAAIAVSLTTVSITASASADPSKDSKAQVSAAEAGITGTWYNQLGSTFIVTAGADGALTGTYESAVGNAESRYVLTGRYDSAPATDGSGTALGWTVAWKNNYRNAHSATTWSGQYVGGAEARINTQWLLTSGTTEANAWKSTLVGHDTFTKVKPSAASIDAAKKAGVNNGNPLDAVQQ

For the molecule `CN1C(=O)C2C=CC(C(O)COCc3ccccc3)N(Nc3ccccc3)C2C1=O` (stereo not given), the composite z-score is 0.122 in [1]; 0.37 in test [6]; -0.018 in test [7]; -0.24 in the test with Torsin-1A (Homo sapiens) [8]; 0.162 in the test with Torsin-1A (Homo sapiens) [9]; 0.0686 in test [10]. Further, the composite z-score in test [12] was 0.167. Also, the z-score in test [2] is 0.631 (inactive); in test [3], -0.0726 (inactive); in test [4], 1.59 (inactive); in test [5], -0.236 (inactive); in test [11], -0.75 (inactive); in [13] it was 0.625 (inactive). The z-score in test [14] was 0.167 (inactive); in [15], -0.225 (inactive); in test [16], 0.63 (inactive); in [17] it was -1.01; in [18] it was -2.32 (inactive); in test [19], -4.03 (inactive). Besides, the z-score in [20] was -2.63.
As for `COCCCNC(=O)[C@@]1(C)c2ccccc2C(=O)N(c2ccc(C)cn2)[C@H]1c1ccc(CO)cc1`, the composite z-score was -0.259 in test [1]; -1.4 in [6]; -0.202 in [7]; 0.152 with Torsin-1A (Homo sapiens) [8]; -1.17 with Torsin-1A (Homo sapiens) [9]; -0.0308 in [10]. The molecule further displayed a composite z-score in test [12] of -0.341. Besides, the z-score in [2] was 0.616 (inactive); in test [3] it was -0.252 (inactive); in test [4], 0.0279 (inactive); in test [5], 0.208 (inactive); in test [11], -0.0018 (inactive); in [13], 0.833 (inactive). In addition, the z-score in [14] is -0.186 (inactive); in [15], 0.0037 (inactive); in [16] it was -0.211 (inactive); in [17], -0.161; in [18], -1.02 (inactive); in test [19], -0.261 (inactive). Moreover, the z-score in test [20] is -1.7.
Take `C=CC[C@@]1(C(=O)NCCN2CCOCC2)N=C(c2ccc(OCCCO)cc2)O[C@@H]1c1ccccc1`: the composite z-score in test [1] came to 1.32; in test [6] it was 0.803; in [7], 0.328; in the test with Torsin-1A (Homo sapiens) [8] it was 1.24; with Torsin-1A (Homo sapiens) [9] it was 0.94; in test [10] it was 2.1. The same molecule yielded a composite z-score in test [12] of 0.562. Moreover, the z-score in [2] was -0.914 (inactive); in [3], -0.299 (inactive); in test [4], 0.54 (inactive); in test [5], -0.0392 (inactive); in test [11], -0.302 (inactive); in test [13], 18.7 (active). Further, the z-score in [14] was 3.03 (inactive); in [15], 1.55 (inactive); in [16] it was 0.863 (inactive); in [17], -0.501; in [18], 0.48 (inactive); in test [19], 0.62 (inactive). In test [20], the z-score is -0.092.
On to `CN(C)C(=O)[C@@]1(CCC(=O)OC(C)(C)C)COC(c2ccc(OCCCO)cc2)=N1`, for which the composite z-score in test [1] was 0.0507; in test [6], -0.354; in [7] it was 0.174; in the test with Torsin-1A (Homo sapiens) [8], 0.445; with Torsin-1A (Homo sapiens) [9], 1.45; in test [10], -0.942. Also, in [12], the composite z-score is 0.3. Also, the z-score in test [2] is -0.196 (inactive); in [3], -0.478 (inactive); in [4], -0.277 (inactive); in test [5] it was 0.855 (inactive); in test [11], 0.752 (inactive); in test [13] it was 9.27 (active). Also, the z-score in test [14] was 0.536 (inactive); in [15], -0.674 (inactive); in test [16], 0.198 (inactive); in test [17], -0.449; in [18] it was -0.0773 (inactive); in [19], 0.829 (inactive). Further, the z-score in test [20] was determined as 0.655.
Regarding `C[N+](C)(C)CCCCCCNC(=O)[C@@H]1C[C@@H]2C(=O)NCC(=O)N2[C@@H]1c1cccc(OCCO)c1`, the composite z-score in [1] was 0.338; in test [6], -0.357; in test [7] it was -0.0986; in the test with Torsin-1A (Homo sapiens) [8] it was 0.335; in the test with Torsin-1A (Homo sapiens) [9], -0.371; in test [10], 2.16. This molecule gave a composite z-score in test [12] of 0.197. The z-score in test [2] is -3.36 (inactive); in [3] it was -1.82 (inactive); in test [4], -0.797 (inactive); in test [5], -0.933 (inactive); in test [11], 1.73 (inactive); in test [13], 3.17 (inactive). The z-score in test [14] is -1.25 (inactive); in test [15] it was 1.56 (inactive); in test [16], -1.95 (inactive); in [17] it was 0.927; in [18], -2.72 (inactive); in [19], -4.12 (inactive). For the same molecule, in test [20], the z-score was -5.67.
